Results as given in PubChem BioAssay.
Active and inactive are the calls of the source.

Legend:
Albumin (Bos taurus) = Albumin (Bos taurus) (UniProt P02769); experiment: bovine serum albumin binders on microarray, profiling panel, artefact control for SMM control protein annotation, biochemical, small-molecule microarray, Alexa647 label, 635/667 nm fluorescence (AID 1118); conditions: BSA-A647 binding, fluorescence 635 nm, higher = more signal;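 further: score merges 667 nm emission intensity and signal-to-noise per printed compound spot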
Sequence of Albumin (Bos taurus) (P02769 whole entry, looked up): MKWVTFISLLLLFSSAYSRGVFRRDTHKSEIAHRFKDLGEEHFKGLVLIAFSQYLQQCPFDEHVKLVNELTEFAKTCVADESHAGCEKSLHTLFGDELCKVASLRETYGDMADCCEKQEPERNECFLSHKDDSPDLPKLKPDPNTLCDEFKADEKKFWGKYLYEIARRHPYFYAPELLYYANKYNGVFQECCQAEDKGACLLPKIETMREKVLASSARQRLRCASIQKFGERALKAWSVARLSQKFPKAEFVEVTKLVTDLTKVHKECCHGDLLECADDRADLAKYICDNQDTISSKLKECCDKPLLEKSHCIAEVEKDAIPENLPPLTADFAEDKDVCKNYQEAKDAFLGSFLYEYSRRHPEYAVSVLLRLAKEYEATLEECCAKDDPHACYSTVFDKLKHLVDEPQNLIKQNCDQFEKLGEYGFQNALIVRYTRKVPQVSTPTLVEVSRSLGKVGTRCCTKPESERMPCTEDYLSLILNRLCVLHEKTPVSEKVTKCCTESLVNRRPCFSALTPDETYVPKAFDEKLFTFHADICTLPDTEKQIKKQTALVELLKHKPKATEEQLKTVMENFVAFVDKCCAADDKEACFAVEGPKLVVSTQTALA

[1] = small-molecule microarray binders of probe aXIP, primary screen, biochemical, NeuroSMM set, 635/667 nm fluorescence (AID 1119); conditions: higher = more signal, called active from +8 up or from −8 down;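 further: probe is the protein aXip251-270 applied at 1 µg/mL to compound-printed slides; binding of probe to printed compounds measured as 667 nm fluorescence plus signal to noise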
[2] = small-molecule binders of probe aNOTCH3, primary screen, biochemical, small-molecule microarray, 635/667 nm fluorescence (AID 1120); conditions: higher = more signal;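 further: probe is a biotin-tagged antibody raised against NOTCH3 rather than NOTCH3 protein; score merges spot fluorescence near 667 nm with spot signal to noise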
[3] = small-molecule binders of probe aNOTCH2, primary screen, biochemical, small-molecule microarray, 635/667 nm fluorescence (AID 1121); conditions: higher = more signal;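 further: score merges feature fluorescence read at 667 nm with its signal to noise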
[4] = molecular target: Carbonic anhydrase 2 (Homo sapiens) (UniProt P00918); experiment: CAII small-molecule binders, profiling panel, biochemical, small-molecule microarray, Alexa647-labelled CAII (AID 1122); conditions: CAII-A647 binding fluorescence, higher = more signal
[5] = COS7 lysate on small-molecule microarray, probe aHis, 635 nm (AID 1123); conditions: COS7 cell lysate, fluorescence, higher = more signal;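 further: z-score combines 667nm fluorescence intensity with signal-to-noise per printed compound spot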
[6] = compound binding in COS7 lysate, probe aLAP1, primary screen, cell lysate, small-molecule microarray (AID 1124); conditions: probe aLAP1, fluorescence, higher = more signal;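 further: lysate comes from COS7 cells expressing LAP1 and is applied at 0.3 µg/mL; score merges spot fluorescence near 667 nm with signal-to-noise over triplicate slides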
Sam68 (KHDRBS1) = experiment: Sam68 small-molecule binders, primary screen, biochemical, small-molecule microarray, 635 nm fluorescence (AID 1125); conditions: small-molecule microarray binding, higher = more signal;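 further: score merges 667 nm channel intensity with signal to noise over triplicate slides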
[7] = test system: Chordin-like protein 2 (CHRDL2); experiment: CHRDL2 small-molecule binders, primary screen, biochemical, small-molecule microarray, 635 nm fluorescence (AID 1126); conditions: small-molecule microarray binding, fluorescence 635 nm; higher = more signal;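 further: printed compound slides probed with Chrdl2 protein at 4 µg/mL for 1 h at 4 C; score merges 667 nm emission intensity with signal to noise over three replicate slides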
[8] = molecular target: Concanavalin-A (Canavalia ensiformis) (UniProt P02866); experiment: ConA small-molecule binders, primary screen, artefact control for SMM control protein annotation, biochemical, small-molecule microarray, Alexa647 label, 635 nm (AID 1127); conditions: ConA-A647 binding fluorescence, higher = more signal;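 further: z combines 667 nm emission intensity with signal-to-noise across three replicate slides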
Sequence of Concanavalin-A (Canavalia ensiformis) (P02866 whole entry, looked up): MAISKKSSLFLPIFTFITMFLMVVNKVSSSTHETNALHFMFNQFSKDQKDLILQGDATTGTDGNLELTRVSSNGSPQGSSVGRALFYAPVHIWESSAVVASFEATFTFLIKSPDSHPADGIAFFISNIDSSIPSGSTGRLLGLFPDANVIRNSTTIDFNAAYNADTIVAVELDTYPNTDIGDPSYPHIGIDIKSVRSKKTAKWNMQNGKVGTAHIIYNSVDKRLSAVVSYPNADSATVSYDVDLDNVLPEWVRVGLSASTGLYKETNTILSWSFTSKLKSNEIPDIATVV

Structure (SMILES)	composite z-score (Albumin (Bos taurus))	composite Z-score [1]	composite z-score [2]	composite z-score [3]	composite z-score [4]	composite z-score [5]	composite z-score [6]	composite z-score (Sam68 (KHDRBS1))	composite z-score [7]	composite z-score [8]
CC(=O)NCCCC[C@@H]1NC(=O)[C@@H]2C[C@H](C(=O)NCCCCCCN(C)C)[C@H](c3ccc(O)cc3)N2C1=O	-0.853	0.67 (inactive)	-0.0396	0.112	0.57	1.92	-0.234	1.32	1.44	1.21
O=C1c2ccccc2[C@](Cc2ccccc2I)(C(=O)O)[C@H](c2ccc(CO)cc2)N1C1CCCCC1	0.823	0.222 (inactive)	0.447	-0.0708	0.739	3.57	0.589	1.3	-0.423	1.21
C=CCC1=C[C@H]2[C@H]([C@@H]3C=C[C@]2(CC=C)C(=O)[C@]32CO2)[C@@]2(CO2)C1=O	-0.44	0.528 (inactive)	0.519	0.082	-0.262	0.104	-0.0222	-0.56	1.54	-1
CO[C@@H]1COC(=O)CC=C[C@@H](C)[C@H](OC)COC(=O)CC=C[C@H]1C	-0.978	0.413 (inactive)	-0.103	-0.169	-0.374	-0.168	-0.412	-0.345	1.48	-0.362
O=C1OCCC/C=C\[C@H]2OC34C=CCN(CCN5CCOCC5)C(=O)[C@H]3N(CCCCCO)C(=O)[C@@H]4C12 (stereo not given in full)	-1.22	1.39 (inactive)	-0.246	-0.162	0.816	-0.687	-0.401	-0.369	-1.15	-0.167
C=CCC(OC(C)=O)[C@@H]1[C@@H](N(Cc2ccc(-c3cccc(C(F)(F)F)c3)o2)C(=O)Cc2ccc(F)cc2)c2cc(OCCCO)ccc2N1C(=O)c1ccc(-c2ccccc2)cc1 (stereo not given in full)	-0.701	-0.014 (inactive)	-0.0996	-0.154	-0.215	-0.197	0.0045	-0.443	-0.294	-1.04
COC(=O)[C@@]1(Cc2ccccc2CN=[N+]=[N-])N=C(c2ccc(OCCCO)cc2)O[C@H]1c1ccccc1N=[N+]=[N-]	-0.0759	-0.22 (inactive)	-0.0164	0.215	0.569	1.33	-0.507	0.454	-0.388	0.544
O=C(NCc1ccccc1)c1ccc(Br)cc1[N+](=O)[O-]	0.311	0.047 (inactive)	0.116	-0.0488	0.727	0.35	-0.209	0.604	0.446	0.899
CCOC(=O)C[C@H]1[C@H](OC(=O)c2cc3ccccc3oc2=O)[C@@H](NC(=O)C2CCCCC2)c2cc(OCCCO)ccc2N1C(=O)c1ccc2ccccc2n1	0.596	-0.0789 (inactive)	-0.0311	-0.115	0.0744	0.801	-0.108	1.06	0.544	0.953
Cc1ccc(S[C@]2(C(=O)NCCCN(C)C)CC(=O)N(Cc3ccccc3)[C@@H]2c2ccc(CO)cc2I)cc1	0.717	0.35 (inactive)	0.0762	-0.0771	0.688	2	0.755	-0.381	-0.855	0.362
COc1ccc(-c2cc3c(c(-c4ccccc4)n2)[Si](C(C)C)(C(C)C)O[C@H]3c2ccccc2)cn1	0.843	0.0861 (inactive)	0.201	-0.0349	-0.0177	0.263	-0.0375	0.723	0.288	0.165
CO[C@@H]1COC(=O)[C@@H]2CCCN2C(=O)CC=C[C@@H](C)[C@H](OC)COC(=O)[C@@H]2CCCN2C(=O)CC=C[C@H]1C	-1.36	-0.286 (inactive)	-0.0699	-0.141	-0.439	-0.422	0.169	-0.149	1.36	-0.512
O=C1O[C@@H](c2ccccc2)[C@@H](c2ccccc2)N2[C@@H](c3ccc(O)cc3)[C@]3(C(=O)Nc4ccccc43)[C@@H](C(=O)N3CCN(c4ncccn4)CC3)[C@H]12	0.689	5.4 (inactive)	-0.122	-0.154	0.686	0.456	0.613	0.528	-0.571	0.474
COCCOC(=O)N1C(=O)[C@@]2(c3cc(C#CCC(C(=O)OC)C(=O)OC)ccc31)[C@H](c1ccccc1OCCO)N1[C@H](c3ccccc3)[C@H](c3ccccc3)OC(=O)[C@H]1[C@@H]2C(=O)N1CCCCCCC1	-0.0742	2.67 (inactive)	1.23	0.36	0.488	2.18	0.385	1.32	1.27	1.02
CCC#CCN(Cc1ccccc1Br)[C@H](/C=C/c1ccccc1)[C@@H](O)Cc1ccccc1	-0.904	0.12 (inactive)	-0.132	-0.145	-0.225	0.301	0.162	-1.13	-1.16	-0.779
CCCNC(=O)[C@@H]1c2ccccc2C(=O)N(C2CCCCC2)[C@H]1c1ccc(CO)cc1	0.334	0.474 (inactive)	0.103	-0.106	0.293	2.72	0.711	1.29	0.179	1.03
Cc1ccc(S(=O)(=O)N[C@H]2COC(=O)CC=C[C@H](C)COC(=O)N[C@@H](C)C(=O)CC=C[C@@H]2C)cc1	-0.0363	-1.01 (inactive)	-0.178	-0.145	-0.461	-0.43	-0.314	0.269	1.52	0.152

Structure (SMILES)	composite z-score (Albumin (Bos taurus))	composite Z-score [1]	composite z-score [2]	composite z-score [3]	composite z-score [4]	composite z-score [5]	composite z-score [6]	composite z-score (Sam68 (KHDRBS1))	composite z-score [7]	composite z-score [8]
O=C1C2C=CC(C(O)C#Cc3ccccc3)N(Nc3ccccc3)C2C(=O)N1c1ccccc1 (stereo not given)	0.812	0.634 (inactive)	-0.0077	-0.0176	0.812	1.94	0.435	0.432	-0.575	-0.414
C=C(CCCC)/C(=C/C[C@@H](OC(=O)c1ccncc1)c1cccc(OCCO)c1)c1cc(C(=O)OC)ccc1OC	0.6	-0.259 (inactive)	0.0893	-0.0974	0.57	2.84	1.05	1.19	0.287	1.11
Cc1ccc(N2C(=O)c3ccccc3[C@@H](C(=O)NCC(F)(F)F)[C@@H]2c2ccc(CO)cc2)nc1	-0.0791	0.352 (inactive)	-0.185	-0.0674	0.844	-0.786	-0.415	-1.85	-2.4	-1.9
C=C(C(=O)CC[C@H](OC(=O)c1ccccc1-c1ccccc1C(=O)O)c1ccc(CO)o1)C(C)C	0.178	-0.555 (inactive)	-0.068	-0.0986	0.368	0.23	1.47	1.26	0.442	1.07
C#CCCCON=C1C[C@@H](O)[C@@H](O)[C@@H]2[C@@H]3C(=O)N(Cc4ccc5c(c4)OCO5)C(=O)[C@@H]3CC[C@@H]12	0.352	-0.0164 (inactive)	0.0225	-0.148	0.227	0.537	-0.0088	0.005	0.187	0.858
C[C@H]1COC(=O)[C@H](Cc2ccccc2)NC(=O)[C@@H](C)COC(=O)[C@H](Cc2ccccc2)NC1=O	0.732	0.0705 (inactive)	-0.0377	-0.0967	0.447	0.612	0.275	1.27	0.845	0.892
CCOC(=O)C1=C[C@@H](c2ccccc2)N(S(=O)(=O)c2ccc(C)cc2)[C@H]1c1ccc(F)cc1	0.823	-0.263 (inactive)	0.0836	0.111	0.283	1.57	0.284	1.16	-0.0043	1.12
CO[C@H]1O[C@H](CO)[C@@H](OC(=O)Nc2ccccc2)[C@H](OC(=O)Nc2ccc3c(c2)OCO3)[C@@H]1OC(=O)Nc1ccc2c(c1)OCO2	0.536	0.741 (inactive)	0.0459	-0.101	0.655	2.17	0.759	1.3	-0.17	1.12
COC(=O)[C@@]1(Cc2ccccc2N=[N+]=[N-])N=C(c2ccc(OCCCO)cc2)O[C@H]1c1ccccc1CN=[N+]=[N-]	-0.487	0.289 (inactive)	-0.0699	0.0341	0.571	2.1	-0.113	1.22	0.0008	0.456
CCCCCCc1nc(C2CC2)c(C)c2c1[Si](C(C)C)(C(C)C)OC2	-1.57	0.485 (inactive)	-0.0647	-0.0942	-0.364	-0.641	-0.35	-1.28	0.63	-0.693
O=C/C=C/c1ccccc1Cl	0.95	-0.02 (inactive)	-0.0259	-0.0866	0.408	0.333	0.399	-0.764	-0.768	0.0241
[N-]=[N+]=Nc1ccccc1C[C@@]1(C(=O)N2CCOCC2)N=C(c2ccc(OCCCO)cc2)O[C@@H]1c1ccccc1N=[N+]=[N-]	0.873	0.997 (inactive)	0.121	-0.0286	0.467	1.24	0.0649	1.33	-0.338	1.1
COCCOC(=O)N1C(=O)[C@@]2(c3cc(C#CCCO)ccc31)[C@H](c1ccc(O)cc1)N1[C@H](c3ccccc3)[C@H](c3ccccc3)OC(=O)[C@H]1[C@@H]2C(=O)Nc1nc2ccccc2s1	0.0742	-0.0844 (inactive)	0.272	-0.0649	0.16	0.372	0.403	1.29	0.633	1.17
C=C(CCCC)C(=O)CC[C@@H](OC(C)=O)c1ccccc1OCCO	-0.993	2.25 (inactive)	-0.13	-0.117	0.638	-0.429	1.23	-0.665	-0.646	-1.43
COC(=O)C1=CC(c2ccc(CO)cc2)=CC(C2CC2)N(Cc2sc3ccccc3c2Cl)C=C1C(=O)OC (stereo not given)	0.971	0.152 (inactive)	0.3	0.101	0.866	2.78	0.58	1.31	0.185	1.16
C[N+](C)(C)CCCC[C@@H]1NC(=O)[C@H]2C[C@@H](C(=O)NCc3ccc(F)cc3)[C@@H](c3cccc(OCCO)c3)N2C1=O	0.392	1.57 (inactive)	-0.0328	-0.179	0.811	1.48	0.633	1.15	0.864	1.08
